A selection: hits, their analogues and other compounds. The true share with any hit is near 1.7%.
LYPLA2 counter – counter-screen for PME1 inhibitors: inhibitors of human LYPLA2; O95372; recombinant LYPLA2, FP-Rh probe fluorescence polarization; inhibition, % at 5.9 µM; 0.38% of 320,000 active; AID 2177;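 active = inhibition above the screen-wide mean plus 3 SD, limit set per campaign, cut at about 26% in these data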
Fam108B inh – counter-screen for RBBP9 inhibitors: inhibitors of mouse Fam108B | AID 1947 | 0.33% of 300,000 active | inhibition, % at 9.51 µM | recombinant Fam108B, FP-Rh probe fluorescence polarization;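 active = inhibition above the screen mean inhibition plus 3 SD, computed separately per campaign, cut at about 18% in these data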;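 note: inhibitors lower polarization as less probe binds the enzyme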
LYPLA1 inh – blocks human lysophospholipase 1, a PME1 counter-screen | recombinant LYPLA1, FP-Rh probe fluorescence polarization | 0.16% of 320,000 active | O75608 | inhibition, % at 5.9 µM;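 active = inhibition above the mean of all tested compounds plus 3 SD, set per campaign, cut at about 14% in these data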;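 note: inhibitors block serine hydrolase probe labeling of LYPLA1 so polarization falls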
Target sequence (O75608 whole entry, looked up): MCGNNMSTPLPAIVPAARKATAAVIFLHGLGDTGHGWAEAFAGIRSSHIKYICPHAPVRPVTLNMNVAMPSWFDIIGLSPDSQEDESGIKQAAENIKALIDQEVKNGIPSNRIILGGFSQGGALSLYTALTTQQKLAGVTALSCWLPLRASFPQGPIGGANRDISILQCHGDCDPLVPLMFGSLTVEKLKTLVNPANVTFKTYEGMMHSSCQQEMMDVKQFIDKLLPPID
PME-1 primary – blocks human protein phosphatase methylesterase 1 | Q9Y570 | 0.53% of 320,000 active | inhibition, % at 5.9 µM | recombinant PME-1, FP-Rh probe fluorescence polarization | AID 2130;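 active = inhibition above the campaign mean of all compounds plus 3 SD, cut at about 26% in these data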;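 note: competitive labeling of PME-1 active site by serine hydrolase directed probe; inhibitors block probe labeling so polarization falls and inhibition rises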
GSTO1 counter – GSTO1 inhibition, counter-screen for RBBP9 inhibitors; P78417; recombinant GSTO1, activity-based probe fluorescence polarization; inhibition, % at 5.96 µM; 1.1% of 300,000 active;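 active = inhibition above the campaign mean inhibition plus 3 SD, cut at about 35% in these data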
Target sequence (P78417 whole entry, looked up): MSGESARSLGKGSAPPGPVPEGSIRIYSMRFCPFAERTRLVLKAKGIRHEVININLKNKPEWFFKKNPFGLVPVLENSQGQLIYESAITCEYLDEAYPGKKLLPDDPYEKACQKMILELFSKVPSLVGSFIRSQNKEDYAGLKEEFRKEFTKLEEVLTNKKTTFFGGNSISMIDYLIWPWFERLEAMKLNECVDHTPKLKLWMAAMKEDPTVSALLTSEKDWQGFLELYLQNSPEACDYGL
PAD4 FP inh – inhibitors of human PAD4 | Q9UM07 | recombinant PAD4, RCA probe fluorescence polarization | inhibition, % at 6.36 µM | 0.41% of 330,000 active | AID 485272;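 active = percent inhibition above a cutoff equal to the mean of all tested compounds plus 3 SD, cut at about 15% in these data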
GSTO1 inh conf – GSTO1 (human) inhibition, confirmation; inhibition, % at 5.96 µM; 54% of 2,400 active; recombinant GSTO1, probe fluorescence polarization; shares compounds with GSTO1 counter;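 active = inhibition above the primary screen's cutoff, its mean inhibition plus 3 SD, cut at about 35% in these data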;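 note: loss of polarization as inhibitors block binding of rhodamine sulfonate ester activity probe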
GSTO1 recomb ABPP – inhibitors of recombinant human GSTO1 | gel ABPP SE-Rh probe fluorescence | 30% of 130 active | shares compounds with GSTO1 counter | inhibition, % at 1 µM | AID 463110;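 active = inhibition of the enzyme GSTO1 above about 75%, limit read from the data; inactive = inhibition below that limit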
A number is an active result; . = inactive; / = no result shown.

SMILES	LYPLA2 counter	Fam108B inh	LYPLA1 inh	PME-1 primary	GSTO1 counter	PAD4 FP inh	GSTO1 inh conf	others
CC(=O)NC1(C(Cl)(Cl)Cl)Oc2ccccc2O1	.	.	.	.	.	.	/
Cc1ccc(C)c(N2C(=N)S/C(=C\c3ccc(-c4ccccc4C(=O)O)o3)C2=O)c1	.	.	.	.	.	.	/
Cc1ccc(NC(=O)Cn2cnc3sc(C(=O)NCc4ccco4)c(C)c3c2=O)cc1Cl	.	.	.	.	.	.	/
COc1cc(OC)c([N+](=O)[O-])cc1/C=N/NC(=O)c1ccncc1	.	.	.	.	49.3	.	.
O=C(O)c1[nH]c2ccccc2c1C(c1ccccc1)c1c(C(=O)O)[nH]c2ccccc12	.	.	.	.	38	.	.
CN(C)c1ccc(N2CN=C3SCC(=O)N3C2)cc1	.	.	.	.	72	.	.
CC1CCc2c(sc3nc(C(C)(C)C)nc(N4CCN(C(=O)CCl)CC4)c23)C1 (centres undefined)	.	.	.	.	73	.	74	GSTO1 recomb ABPP=.
O=C(N/N=C/c1ccc(OCc2ccccc2)cc1)c1ccncc1	.	.	.	.	.	.	/
O=S(=O)(c1ccc2ccccc2c1)N(CC1CO1)c1ccccc1 (centres undefined)	.	.	.	.	70	.	92	GSTO1 recomb ABPP=.
O=C(O)/C=C\C(=O)Nc1ccc(N2CCN(c3cccc(Cl)c3)CC2)cc1	.	.	.	.	44.9	.	.
Cc1ccc(C=C2C(Cl)=C(Cl)C(Cl)=C2Cl)cc1	.	.	.	.	45.1	.	.
C=CCN(CC=C)c1nc2ccccc2nc1C(C#N)C(=O)OC(C)C (centres undefined)	.	.	.	.	.	.	/
COc1ccc(-c2cc(=O)oc3c(O)c(O)ccc23)cc1	.	.	.	.	58	.	.
CCOC(=O)C(Cc1ccccc1)C(=O)Nc1nccs1 (centres undefined)	.	.	.	.	.	.	/
Cc1[nH]n(-c2ccccc2)c(=O)c1C(c1ccc(O)c([N+](=O)[O-])c1)c1c(C)[nH]n(-c2ccccc2)c1=O	.	.	.	.	59	57	47
CCN(CC)c1ccc(N=Cc2cc(Br)ccc2O)cc1	.	.	.	.	74.3	.	.
COC(CN(C(=O)CCl)C(C(=O)NC1CCCCC1)c1ccc(C)cc1)OC (centres undefined)	.	.	.	.	93	.	91	GSTO1 recomb ABPP=.
C=CCNC(=O)CN(c1cccc(Br)c1)S(C)(=O)=O	.	.	.	.	.	.	/
O=C(O)c1c2c(nc3ccc(S(=O)(=O)N4CCC(C(=O)NC5CCCC5)CC4)cc13)CCCCC2	.	.	.	.	.	.	/
O=C(NNc1ccc(Cl)cc1)c1c(F)cccc1Cl	.	.	.	.	.	.	/
CCSc1nnc(NC(=O)C(C(F)(F)F)C(F)(F)F)s1	.	.	.	.	38	.	48
COc1ccccc1C(=O)NC(=O)COC(=O)c1cc[n+]([O-])cc1	.	.	.	.	.	.	/
O=C(c1ccc(Br)c(S(=O)(=O)N2CCCCC2)c1)N1CCCCC1	.	.	.	.	.	.	/
COc1ccc(OC)c(CNC(=O)CCCc2cn(C)c3ccccc23)c1	.	.	.	.	.	.	/
COc1cc2c(cc1NC(=O)CSc1nnc(Cc3cccs3)n1Cc1ccco1)oc1ccccc12	.	.	.	.	.	.	/
SMILES	LYPLA2 counter	Fam108B inh	LYPLA1 inh	PME-1 primary	GSTO1 counter	PAD4 FP inh	GSTO1 inh conf	others
C=CCNC1=C(Cl)C(=O)N(Cc2ccccc2)C1=O	.	.	.	.	.	.	/
O=c1ccc(-c2ccccc2)nn1Cc1ccccc1	.	.	.	.	.	.	/
C[C@H](CO)N1C[C@H](C)[C@@H](CN(C)Cc2ccc3c(c2)OCO3)Oc2ccc(NC(=O)Cn3cnnn3)cc2C1=O	/	/	/	/	/	.	/
O=C(c1ccc(Cl)c([N+](=O)[O-])c1)N1CCN(S(=O)(=O)c2ccc(Cl)cc2)CC1	.	/	.	.	/	.	/
O=C(O)c1cccc(Cn2c(Cl)c(/C=N/Nc3ccccc3)sc2=O)c1	.	.	.	.	50.0	.	64.5
CN(c1ccccc1)S(=O)(=O)c1cccc(C(=O)NCCCN2CCCC2=O)c1	.	.	.	.	.	.	/
NCc1ccccc1COc1ccccc1	.	.	.	.	.	.	/
CCc1nc(N2CCN(C(=O)CCl)CC2)c2c3c(sc2n1)CC(C)CC3 (centres undefined)	.	.	.	.	63	.	79	GSTO1 recomb ABPP=.
c1ccc(Nc2nc(-c3ccccc3)ns2)cc1	.	.	.	.	.	.	/
O=C(NCCO)Nc1ccc2nsnc2c1	.	.	.	.	.	.	/
O=C(O)c1cccc(-n2cccc2/C=C\[N+](=O)[O-])c1	.	.	.	.	.	.	/
CCCn1c(SCC(=O)Nc2ccccc2C(=O)NC2CC2)n[nH]c1=O	.	/	.	.	/	.	/
O=C(CCCN1C(=O)c2cccc3cccc(c23)C1=O)NCc1ccco1	.	.	.	.	.	.	/
O=C(N/N=C/c1c[nH]c2ccccc12)c1ccc(O)c(O)c1	.	.	.	.	39.6	.	.
Cc1ccc(S(=O)(=O)N(CC2CO2)c2cc(Cl)ccc2Cl)cc1 (centres undefined)	.	.	.	.	85	.	91	GSTO1 recomb ABPP=.
CC(=O)c1ccccc1OC(=O)COc1ccc(Cl)cc1C	.	.	.	.	.	.	/
CCOc1c(OC(C)=O)ccc(/C=C2\N=C(SCC)SC2=O)c1[N+](=O)[O-]	.	.	.	.	.	.	/
O=C(COC(=O)CN1C(=O)NC2(CCCC2)C1=O)NCc1ccc(Cl)cc1Cl	/	/	/	/	/	.	/
O=C1C(Cl)=C(NC(=O)c2ccccc2)C(=O)C(Cl)=C1NC(=O)c1ccccc1	.	.	.	.	79	51	.
CC(Oc1cccc2cccnc12)C(=O)N/N=C/c1ccc2c(c1)OCO2 (centres undefined)	.	.	.	.	.	.	/
Cc1ccc(-n2nc3ccc(N)cc3n2)cc1C	.	.	.	.	.	.	/
Cc1csc(=O)n1CC(=O)OCC(=O)NCc1ccc(Cl)cc1Cl	.	.	.	.	.	.	/
Oc1ccc2ccccc2c1C1Nc2cccc3cccc(c23)N1	.	.	.	.	42	.	.
CC(Sc1n[nH]c(-c2cccs2)n1)C(=O)N1CCCC1 (centres undefined)	/	/	/	/	/	.	/
Cc1cc(C)n(/N=C\c2c(O)ccc3ccccc23)c(=O)c1C(N)=O	.	.	.	.	43	.	.
Oc1ccccc1NCC(O)Cn1ccc2ccccc21 (centres undefined)	.	.	.	.	66	.	.
COc1ccc2nc(C)cc(SCC(=O)N/N=C/c3ccc(O)c(O)c3)c2c1	.	.	.	.	51	.	.
